Compounds without any hit were thinned out: in the full panel of roughly 83,000, 20% have a hit.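 Each cell line was grown in a 96-well plate and treated with one concentration of compound for 48 hours. Values below 10 were considered active.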 Calls of active or inactive are those of the source.
Tests used:
Experiment in all cases: NCI-60 one-dose screen, 48 h (100 = growth as untreated, 0 = no growth, -100 = all killed)
Details in all cases: 10 µM unless noted
NCI-H23 lung = test system: NCI-H23 lung
NCI-H226 lung = test system: NCI-H226 lung
NCI-H322M lung = test system: NCI-H322M lung
NCI-H460 lung = test system: NCI-H460 lung
NCI-H522 lung = test system: NCI-H522 lung
A549/ATCC NSCLC = test system: A549/ATCC NSCLC
786-0 renal = test system: 786-0 renal
COLO 205 colon = test system: COLO 205 colon
DU-145 prostate = test system: DU-145 prostate
K-562 leukemia = test system: K-562 leukemia
MALME-3M melanoma = test system: MALME-3M melanoma
MDA-MB-231 breast = test system: MDA-MB-231 breast
RXF 393 renal = test system: RXF 393 renal
SF-268 CNS = test system: SF-268 CNS
SF-295 CNS = test system: SF-295 CNS
SF-539 CNS = test system: SF-539 CNS
UACC-257 melanoma = test system: UACC-257 melanoma
M14 melanoma = test system: M14 melanoma
HCT-15 colon = test system: HCT-15 colon
HOP-62 NSCLC = test system: HOP-62 NSCLC

SMILES | growth (NCI-H23 lung) | growth (NCI-H226 lung) | growth (NCI-H322M lung) | growth (NCI-H460 lung) | growth (NCI-H522 lung) | growth (A549/ATCC NSCLC) | growth (786-0 renal) | growth (COLO 205 colon) | growth (DU-145 prostate) | growth (K-562 leukemia) | growth (MALME-3M melanoma) | growth (MDA-MB-231 breast) | growth (RXF 393 renal) | growth (SF-268 CNS) | growth (SF-295 CNS) | growth (SF-539 CNS) | growth (UACC-257 melanoma) | growth (M14 melanoma) | growth (HCT-15 colon) | growth (HOP-62 NSCLC)
CCN1C[C@@H](C)n2c(c(O)c3c(=O)n(Cc4ccc(F)c(Cl)c4)nc(C(=O)NC)c32)C1=O | 11.3% (inactive) | 26.4% (inactive) | 18.4% (inactive) | 15.2% (inactive) | 69.3% (inactive) | 11% (inactive) | 18.4% (inactive) | 101% (inactive) | 22.6% (inactive) | 42% (inactive) | 5.1% (active) | 50.7% (inactive) | 2.79% (active) | 23.2% (inactive) | 0.0694% (active) | 3.53% (active) | 3.7% (active) | 30.4% (inactive) | 6.16% (active) | –
CCN1CCN(c2cc(-c3cn[nH]c3-c3cc(C)cc(OC)c3)nc(-c3cccnc3)n2)CC1 | 93.9% (inactive) | 99.7% (inactive) | 67.5% (inactive) | 88.9% (inactive) | 75.6% (inactive) | 82.3% (inactive) | 58.1% (inactive) | 51.3% (inactive) | 75% (inactive) | 21.9% (inactive) | 91.9% (inactive) | 58.6% (inactive) | 61.2% (inactive) | 87.3% (inactive) | 99.9% (inactive) | 83% (inactive) | 84.8% (inactive) | 83.1% (inactive) | – | –
C=C1CC[C@@H]2[C@](C)(COC(C)=O)[C@H](OC(C)=O)CC[C@@]2(C)[C@@H]1CC(Nc1ccc(S(=O)(=O)Nc2cc(C)on2)cc1)C1=CCOC1=O (stereo not given in full) | 71% (inactive) | 79.5% (inactive) | 80.4% (inactive) | 79.5% (inactive) | -20.2% (active) | 72.2% (inactive) | 89.8% (inactive) | 29% (inactive) | 71.1% (inactive) | 9.67% (active) | 56.6% (inactive) | 61.1% (inactive) | 29.8% (inactive) | 67.3% (inactive) | 100% (inactive) | 6.3% (active) | 68.9% (inactive) | 29.9% (inactive) | 0.176% (active) | –
O=Nc1ccc(O)c(=O)cc1 | 70.6% (inactive) | 38.4% (inactive) | 88.3% (inactive) | 114% (inactive) | -74.1% (active) | 110% (inactive) | 15.9% (inactive) | -21.6% (active) | – | 9.11% (active) | -4.09% (active) | 41.6% (inactive) | -42.1% (active) | – | 125% (inactive) | 47.8% (inactive) | 37.4% (inactive) | 30.4% (inactive) | 10.2% (inactive) | –
CCCCCCCC/C=C/CCCCCCCC1=NC(C)(C)CN1CC(C)O (stereo not given) | 67% (inactive) | 89.6% (inactive) | 53.9% (inactive) | -34.9% (active) | – | 27.9% (inactive) | 59% (inactive) | -91.3% (active) | 69.2% (inactive) | – | 68.5% (inactive) | 30.5% (inactive) | 14.7% (inactive) | 55.5% (inactive) | 32.4% (inactive) | 29.2% (inactive) | 87.2% (inactive) | 31.8% (inactive) | 18.3% (inactive) | 36.5% (inactive)
CC(C)[C@H]1CC[C@H]2[C@@H](CC[C@H]3[C@](C)(CN)CCC[C@]23C)C1 | 88.4% (inactive) | 105% (inactive) | 15.3% (inactive) | -66.1% (active) | 80% (inactive) | 87% (inactive) | 72.9% (inactive) | -82.6% (active) | 11.2% (inactive) | 18.7% (inactive) | 83% (inactive) | 63.6% (inactive) | 86.9% (inactive) | 53.5% (inactive) | 80.5% (inactive) | 98.8% (inactive) | 108% (inactive) | 93% (inactive) | – | –
Cc1ccc2c(c1)C(=O)/C(=C/c1ncc([N+](=O)[O-])n1C)O2 | -2.65% (active) | 65.7% (inactive) | 75.6% (inactive) | -38% (active) | -64.1% (active) | 6.86% (active) | 2.46% (active) | -74.8% (active) | -25.9% (active) | 0.705% (active) | -46.7% (active) | -40.1% (active) | -57.7% (active) | -31.9% (active) | 18% (inactive) | 39.1% (inactive) | -34.6% (active) | -55.8% (active) | – | –
c1ccc2c(c1)[nH]c1c2cc[n+]2cc3c(cc12)CCCC3 | 40.6% (inactive) | 35.5% (inactive) | 29.8% (inactive) | 15.2% (inactive) | – | 64% (inactive) | 48.7% (inactive) | 36.3% (inactive) | 40.9% (inactive) | 16.9% (inactive) | 3.13% (active) | 31.4% (inactive) | 76.8% (inactive) | 23% (inactive) | – | 37.6% (inactive) | 38.4% (inactive) | 19.7% (inactive) | 96.9% (inactive) | 18.8% (inactive)
C=C(C[C@](O)(C(=O)/C=C/c1ccc(Cl)cc1)C(=O)OC)c1ccccc1 | 64.4% (inactive) | – | 90.3% (inactive) | 88.6% (inactive) | 66% (inactive) | 74.4% (inactive) | 84% (inactive) | 60.4% (inactive) | 97.4% (inactive) | 50.7% (inactive) | 95.7% (inactive) | 71% (inactive) | 52.5% (inactive) | 87.4% (inactive) | 98.9% (inactive) | 75.8% (inactive) | 91.7% (inactive) | 84.1% (inactive) | – | 54% (inactive)
Cc1ccccc1-c1cc(Cc2ccccc2O)c(=O)[nH]n1 | 103% (inactive) | 85.8% (inactive) | 115% (inactive) | 115% (inactive) | 93.3% (inactive) | 107% (inactive) | 98.9% (inactive) | – | 125% (inactive) | 91.7% (inactive) | 151% (inactive) | 90.7% (inactive) | 140% (inactive) | 85.1% (inactive) | 113% (inactive) | 107% (inactive) | 122% (inactive) | 120% (inactive) | 107% (inactive) | –
Cc1c(N(C)CS(=O)(=O)O)c(=O)n(-c2ccccc2)n1C | 109% (inactive) | 102% (inactive) | 96.9% (inactive) | 121% (inactive) | 89.8% (inactive) | 97.1% (inactive) | 91.5% (inactive) | 115% (inactive) | 112% (inactive) | 102% (inactive) | 94.1% (inactive) | 107% (inactive) | 115% (inactive) | 115% (inactive) | 98.9% (inactive) | 106% (inactive) | 108% (inactive) | 103% (inactive) | 103% (inactive) | –
COc1ccc(/C=C2\COc3ccc(O)c(O)c3C2=O)cc1OC | 41% (inactive) | 46.6% (inactive) | 48.9% (inactive) | 1.26% (active) | -55.5% (active) | 31.7% (inactive) | -17.8% (active) | 55.6% (inactive) | 6.44% (active) | 0.0834% (active) | -57.4% (active) | -2.32% (active) | – | 9.74% (active) | 72.2% (inactive) | -55.4% (active) | 31.4% (inactive) | – | -39.4% (active) | –
c1cncc(CNc2ccccc2-c2nnc(Nc3ccc4c(c3)OCO4)o2)c1 | 18% (inactive) | -14% (active) | 46.6% (inactive) | 9.93% (active) | 3.02% (active) | 20% (inactive) | 37% (inactive) | -39.8% (active) | 1.3% (active) | – | 32.1% (inactive) | 16.3% (inactive) | -2.33% (active) | 33.5% (inactive) | 5.25% (active) | 0.107% (active) | 56.2% (inactive) | 9.13% (active) | 10.2% (inactive) | –
CN(C(=O)c1ccccc1)N(C)C(=O)c1ccccc1 | 110% (inactive) | 112% (inactive) | 96.6% (inactive) | 109% (inactive) | 102% (inactive) | 103% (inactive) | 100% (inactive) | 102% (inactive) | 121% (inactive) | 107% (inactive) | 94.4% (inactive) | 107% (inactive) | 122% (inactive) | 116% (inactive) | – | 108% (inactive) | 113% (inactive) | 99.2% (inactive) | 111% (inactive) | –
ClC1=C(Cl)C(Cl)=C(Cl)C1=Cc1ccc(Cl)cc1 | 33.1% (inactive) | 87.7% (inactive) | 107% (inactive) | -63.4% (active) | 27.5% (inactive) | – | -43% (active) | 13.5% (inactive) | -75.4% (active) | -0.422% (active) | -2.75% (active) | 14.3% (inactive) | 20.5% (inactive) | -69.3% (active) | 34.2% (inactive) | 91.2% (inactive) | – | -47.6% (active) | 66.5% (inactive) | –
CCN(CC)CCOc1ccc(C2=C(c3ccccc3)CCc3cc(OC)ccc32)cc1 | -11.6% (active) | 58.6% (inactive) | 17.6% (inactive) | -55.9% (active) | -25.3% (active) | – | -82.3% (active) | -69.6% (active) | 41.3% (inactive) | -31% (active) | -91.4% (active) | -2.94% (active) | – | 33.1% (inactive) | -72.7% (active) | -17.4% (active) | – | -63.6% (active) | 6.79% (active) | –
Clc1ncn[nH]1 | 106% (inactive) | 102% (inactive) | 98.4% (inactive) | 111% (inactive) | 94.9% (inactive) | 98.1% (inactive) | 103% (inactive) | 104% (inactive) | 110% (inactive) | 105% (inactive) | 103% (inactive) | 112% (inactive) | 102% (inactive) | 104% (inactive) | 78.6% (inactive) | 99.8% (inactive) | 95% (inactive) | 105% (inactive) | 98.6% (inactive) | –

From PubChem BioAssay (NCI)
